# The campaign covered roughly 420,000 compounds. About 64,000 (15%) were called active. Another 27% or so got no clear call; they are omitted. Only a sample is shown. A number with no mark means an inactive call. The call rests on the fitted dose curve; in most records, active means well fitted inhibition curve with a large enough effect; inconclusive means small, poorly fitted or top-dose-only effect; inactive means flat fitted curve, though single readings scatter.
# Experiment: qHTS for Inhibitors of human tyrosyl-DNA phosphodiesterase 1 (TDP1): qHTS in cells in absence of CPT; further: nearly all actives have a fitted effect of over 55% in size
# Conditions: DT40 Tdp1-/- hTDP1 cells, no CPT, ATP luminescence, 48 h; activity change, negative = growth inhibition: at 46.2 µM (top of the series)
# Summary of the method: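 Cells were dispensed at 400 per well, compounds added by pin tool, plates incubated ≥48 hr at 37 °C, then CellTiter-Glo added for 30 min at room temperature before luminescence reading. Line: DT40 Tdp1-/- complemented with hTDP1; camptothecin omitted.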
# On the % scale 0 is the no-effect control and ±100 the full control effect; potency means the concentration at half of the fitted maximal effect.
SMILES,"activity change, negative = growth inhibition [%]",Potency
S=C(Nc1ccc2c(c1)OCO2)N1CCCC1,5.97,–
CC(=O)c1c(N2CCN(c3ccc(F)cc3)CC2)nc(=S)n(-c2ccccc2)c1C,–,20.6 µM (active)
O=C(COC(=O)c1cccnc1Cl)Nc1ccc(S(=O)(=O)N2CCOCC2)cc1,-14.8,–
CCCC(=O)n1nc(-c2ccccc2)nc1N,-4.29,–
Cc1ccc(S(=O)(=O)N(CC(=O)Nc2ccc(Cl)cc2Cl)c2ccccc2C)cc1,–,11.6 µM (active)
Oc1ccc2ccc3cccc[n+]3c2c1,-17.9,–
COc1cc([N+](=O)[O-])ccc1NC(=O)CN1CCCC1,1.19,–
Cc1ccc(C(=O)NC(=S)Nc2ccccc2C)cc1,-18.2,–
Cc1ccc2c(C)c(C(=O)N3CCC(N4CCC(C(=O)NC5CC5)CC4)CC3)oc2c1,-6.02,–
CCOC(=O)N1CCN(C(=O)c2cc3c(ccc4ccccc43)oc2=O)CC1,-24.1,–
COCCn1c(CCC(=O)Nc2cc(C)ccc2C)nc2cccnc21,-22.2,–
Cc1ccc(C)c(S(=O)(=O)Nc2cccc(-n3cnnn3)c2)c1,3.02,–
O=C(NCC(c1ccc(Cl)cc1)N1CCOCC1)c1ccccc1F (stereo unspecified),–,13 µM (active)
O=c1c(-c2cccc(Cl)c2)c[nH]n1-c1ccccc1,–,16.4 µM (active)
O=C(O)CC(c1ccccc1F)N1Cc2ccccc2C1=O (stereo unspecified),2.01,–
Cc1nc2c(C(=O)NCc3ccc4c(c3)OCO4)c[nH]n2c(=O)c1Cc1ccccc1F,12.6,–
O=C(NCc1cccnc1)c1cnc2ccccc2n1,-20.8,–
CCCn1nc(C(=O)Nc2ccc3nc(C)sc3c2)c2ccccc2c1=O,–,18.4 µM (active)
COc1ccc(-n2nc3c(c2NC(=O)c2ccc(N4C(=O)CCC4=O)cc2)CSC3)cc1,-4.48,–
Fc1cccc(Cl)c1COc1ccc(-c2nnco2)cc1,-11.1,–
Cc1cc(C(=O)COC(=O)c2cccs2)c(C)n1-c1c(C)n(C)n(-c2ccccc2)c1=O,-23.7,–
CC1c2nc3ccccc3n2C(CC(=O)NCCCN2CCOCC2)C(=O)N1Cc1ccccc1 (stereo unspecified),-13.8,–

SMILES,"activity change, negative = growth inhibition [%]",Potency
CC(C)(C)Nc1c(N)c(=O)oc2ccccc12,-10.6,–
CCOC(=O)C1=C(CNC2CCCCC2)NC(=O)NC1c1cc(C)ccc1C (stereo unspecified),–,20.6 µM (active)
Fc1ccc(Nc2nc(SCc3ccccc3Cl)nc3ccccc23)cc1,–,16.4 µM (active)
FC(F)(F)c1nnc2sc(-c3ccco3)nn12,15.9,–
NC(=O)CC[C@@H]1NC(=O)[C@@H]2CCCN2C(=O)c2cc([N+](=O)[O-])cc(F)c2NCCC[C@@H](C(N)=O)NC1=O,-5.72,–
O=C(O)C1CCN(c2ncnc3ccc(-c4ccccc4C(F)(F)F)cc23)CC1,2.09,–
CCN(CC)C(=O)N1CCN(C(=O)c2ccc(C)cn2)CC1,-5.87,–
O=C(NC1CCCCC1)c1cc([N+](=O)[O-])ccc1N1CCOCC1,-26.5,–
Cc1c(CNCCc2ccccc2)c(C(=O)O)c(C)n1-c1ccccc1,-6.22,–
C=CCc1cc(C)ccc1OCCCn1ccnc1,-29.9,–
Cc1ccc(C(=O)NCCNC(=O)c2cnccn2)cc1,-18.1,–
Cc1ccc(C)c(S(=O)(=O)N2CCN(CC(=O)Nc3ccc([N+](=O)[O-])cc3)CC2)c1,–,16.4 µM (active)
O=C(CN1CCOCC1)Nc1cc(Cl)ccc1Cl,-6.59,–
COCC(C)n1c(SCc2ccc(C(=O)OC)o2)nc2ccccc2c1=O (stereo unspecified),–,8.2 µM (active)
COc1ccccc1NC(=O)COC(=O)COc1ccccc1F,-3.57,–
CSc1ccccc1NC(=O)C(C)N1C(=O)c2ccccc2S1(=O)=O (stereo unspecified),-7.02,–
C=CCN(N=Nc1cccc([N+](=O)[O-])c1)c1cccc([N+](=O)[O-])c1,-17.5,–
Clc1ccc(-n2nnnc2-c2cnc(-c3ccccn3)nc2-c2cccs2)cc1,–,5.17 µM (active)
CC(C)c1nc(SCC(=O)Nc2cccc(C(=O)O)c2)c2c3c(sc2n1)CCCC3,-3.16,–
O=C(NN1C(=O)C2C3C=CC(C3)C2C1=O)c1ccco1 (stereo unspecified),-3.19,–
O=C(c1cccc(S(=O)(=O)N2CCCC2)c1)N(Cc1ccco1)C1CCS(=O)(=O)C1 (stereo unspecified),-10.1,–
N#Cc1cc2[nH]c(=O)c(=O)[nH]c2cc1[N+](=O)[O-],9.21,–

SMILES,"activity change, negative = growth inhibition [%]",Potency
COC(=O)c1ccc(OCC(O)CN(CCO)CC(O)Cn2ccc3ccccc32)cc1 (stereo unspecified),-27.5,–
O=C(N/N=C/c1ccc(O)c2ccccc12)c1cccnc1,-15.7,–
CCOc1ccc(NC(=O)c2ccc(NC(=O)CN3C(=O)C(=O)N(CC(C)C)C3=O)cc2)cc1,-29.5,–
CC(=O)N1c2ccc(S(=O)(=O)N(C)CC(=O)N(C)Cc3ccccc3)cc2CC1C (stereo unspecified),-9.56,–
Nc1nnc(C2CCCC2)s1,1.87,–
CC(=O)c1sc2nc(SCC(=O)N3CCCCC3)[nH]c(=O)c2c1C,-1.59,–
O=C(c1cc2cc(Br)cc(Br)c2oc1=O)N1CCOCC1,3.73,–
CCc1nc2ccc(C(=O)NC3CCN(Cc4ccccc4)CC3)cn2c1N(C)CCN1CCOCC1,-24.4,–
Cc1ccccc1S(=O)(=O)Cc1ccc(C(=O)NCCN2CCCCC2C)o1 (stereo unspecified),–,inactive
Cc1nnc(SCC(=O)N2CCN(c3ccccc3)CC2)n1-c1ccccc1,-7.19,–
Cc1ccc(CC(=O)N(C)CC(=O)N(CC(C)C)c2c(N)n(CC(C)C)c(=O)[nH]c2=O)cc1C,-14.8,–
CC1(C)CCSC(/C=C/c2ccccc2)=N1,–,4.61 µM (active)
CC(C)=NN1C(=O)c2ccccc2NC1(C)C,-4.65,–
CC(CCO)Nc1nc2c([nH]1)c(=O)n(C)c(=O)n2C (stereo unspecified),-0.337,–
CCOc1cc2[nH]c(=S)n(Cc3ccc(C(=O)NCCOC)cc3)c(=O)c2cc1OCC,-12.9,–
Cc1cc(C)n(CC(O)CN(c2ccccc2)S(=O)(=O)c2ccc3ccccc3c2)n1 (stereo unspecified),–,23.1 µM (active)
O=C(O)c1ccccc1CSc1nc2ccccc2s1,-19.5,–
Cc1ccc(CNC(=O)CCNS(=O)(=O)c2cccc3nonc23)cc1,-8.67,–
Cc1ccc(-c2csc(SCC(=O)Nc3cc(C)on3)n2)cc1,-27.8,–
CCOc1ccc(NC(=O)C2CCN(C(=O)N3CCOc4ccccc43)CC2)cc1,–,20.6 µM (active)
COc1ccc(C)cc1NC(=O)NCc1ccccn1,17,–
CCc1ccc(OC2(C)CCN(CCOc3ccc(C)cc3)C2)cc1 (stereo unspecified),-28.4,–

SMILES,"activity change, negative = growth inhibition [%]",Potency
COc1ccccc1-n1c(CNC(=O)c2ccccc2)nnc1SCC(=O)Nc1nnc(C)s1,-9.04,–
COc1cc(/C=N\NC(=O)C2C(=O)NCC2c2ccccc2)cc(OC)c1O (stereo unspecified),-14.8,–
COC(=O)Cc1c(O)ccn(Cc2cccc(C(F)(F)F)c2)c1=O,-26,–
O=C(Nc1ccn(Cc2ccccc2F)n1)c1ccc(COc2ccc(Cl)cc2Cl)o1,–,25.9 µM (active)
Cc1c(O)cc2c(c1C)O[C@](C)(CCC[C@H](C)CCC[C@H](C)CCCC(C)C)CC2,-16.5,–
Cc1cc(C)n2c(Nc3c(C)cccc3C)c(CCc3ccccc3)nc2n1,–,16.4 µM (active)
CCCNc1ncnc2sc(C)c(C)c12,–,13 µM (active)
COc1cccc(CNC(=O)Cn2c(=O)c3cccn3c3ccc(F)cc32)c1OC,6.54,–
COc1cccc(C(=O)Nc2nnc(S(=O)(=O)N(C)c3ccccc3)s2)c1,–,inactive
CCOc1ccc(Br)cc1S(=O)(=O)N1CCC(C(=O)O)CC1,–,inactive
CCCCNC(=O)c1ccc(-n2c(=S)[nH]c3ccccc3c2=O)cc1,-6.01,–
CC(=O)c1ccc(NC(=O)C(C)N(C)CC(=O)Nc2ccccc2Cl)cc1 (stereo unspecified),-1.04,–
COc1cc(NS(=O)(=O)c2cccs2)cc(OC)c1,-16.9,–
CCN(Cc1ccccc1)Cc1c(O)ccc2c(=O)c(-c3ccc(Cl)cc3Cl)coc12,6.31,–
COC(=O)c1sccc1NC(=O)CC1C(=O)NCCN1C(=O)Nc1ccc(F)cc1F (stereo unspecified),-0.938,–
COC(=O)N1CN(C(=O)OC)CN(C(=O)OC)C1,-2.09,–
CC1(C)O[C@@H]2CC3C4C[C@H](F)C5=CC(=O)C=CC5(C)C4C(O)CC3(C)[C@]2(C(=O)CO)O1 (stereo partly specified),-13.1,–
O=C(OCC(=O)N1CCOCC1)c1ccc2ccccc2c1,-8.74,–
CC(=O)Oc1ccccc1C1=NN(C(C)=O)C(c2ccccc2)C1 (stereo unspecified),-27.3,–
Cc1ccc(C(=O)NCC(c2cccs2)N(C)C)cc1S(=O)(=O)N1CCOCC1 (stereo unspecified),19.3,–
CC(C)(C)NS(=O)(=O)c1ccc(NC(=O)NC2CCCCC2)cc1,-24.7,–
C=CC(COCc1ccccc1)N(Cc1ccccc1)S(=O)(=O)c1ccccc1Br (stereo unspecified),–,16.4 µM (active)

SMILES,"activity change, negative = growth inhibition [%]",Potency
COc1cc(C(=O)N2CCC(c3ccncc3)CC2)cc(OC)c1OC,-23.6,–
O=C(CSc1ncc(CO)n1Cc1ccc(F)cc1)NCc1ccco1,-26,–
Cc1cccc(C(=O)N2CCc3c([nH]c4ccccc34)C2CC(C)C)n1 (stereo unspecified),-16.7,–
Cc1ccc(C(=O)NNC(=O)c2ccc3c(c2)OCCO3)cc1,20.7,–
O=C(CCn1nnc2ccccc21)OCC(=O)c1ccc([N+](=O)[O-])cc1,-16.2,–
COc1cc(OC)c(NC(=O)C2CCCN2C(=O)OCc2ccccc2)cc1Cl (stereo unspecified),11.7,–
COc1ccc(NC(=O)C2Cc3c(-c4ccc(Cl)cc4)ccnc3O2)cc1 (stereo unspecified),–,13 µM (active)
COc1cccc(C(O)c2nc3ccccc3n2C)c1 (stereo unspecified),-9.21,–
Cn1c(SCC(=O)N2CCOCC2)nnc1-c1ccc(NC(=O)c2ccccc2F)cc1,-14.2,–
Cc1sc2ncnc(N3CCC(C(=O)Nc4ccc(F)cc4Cl)CC3)c2c1C,–,23.1 µM (active)
CCCc1c(C(=O)O)cnn1-c1ccc(Cl)cc1,-21.2,–
CC(C)NC(=O)NNc1c(Cl)cncc1Cl,1.9,–
CC1=CC(=NNS(=O)(=O)c2ccc([N+](=O)[O-])cc2)CC(C)(C)C1,-5.62,–
COc1ccc(-c2nc(CS(=O)CC(=O)NCc3ccccc3)c(C)o2)cc1OC (stereo unspecified),6.91,–
Cc1ccc(S(=O)(=O)N(c2cccc(C)c2)C2CCS(=O)(=O)C2)cc1 (stereo unspecified),-4.69,–
Cc1ccc2c(C)nc(N3CCCC(C(=O)NC(C)(C)CO)C3)nc2c1 (stereo unspecified),-23.1,–
O=C(Cn1cnc2ccccc21)Nc1ccccc1-c1ccccc1,–,2.31 µM (active)
O=C(NCc1ccccc1)C1CCN(S(=O)(=O)c2ccc3[nH]c(=O)ccc3c2)CC1,6.07,–

# — PubChem BioAssay AID686978 (National Center for Advancing Translational Sciences (NCATS), 2013)
